Experimental data published in PubChem BioAssay (NCI).
This is part of a sample that, as a whole, favours compounds with a hit. Of some 83,000 tested, about 20% had one in any assay.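 Note: values are percent growth. 100 is the growth of untreated cells, values between 100 and 0 indicate rising inhibition; between -100 and 0 indicates cell death.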 Unmarked numbers belong to inactive results. Activity calls are given as the source filed them. Rule for the calls: active = growth percent below 10; inactive = the rest.

Legend:
Assay in all cases: NCI-60 one-dose screen, 48 h (100 = growth as untreated, 0 = no growth, -100 = all killed)
Details in all cases: 10 µM unless noted
NCI-H23 lung = system: NCI-H23 lung
NCI-H226 lung = system: NCI-H226 lung
NCI-H322M lung = system: NCI-H322M lung
HOP-62 NSCLC = system: HOP-62 NSCLC
NCI-H460 lung = system: NCI-H460 lung
HOP-92 NSCLC = system: HOP-92 NSCLC
NCI-H522 lung = system: NCI-H522 lung
A549/ATCC NSCLC = system: A549/ATCC NSCLC
786-0 renal = system: 786-0 renal
COLO 205 colon = system: COLO 205 colon
DU-145 prostate = system: DU-145 prostate
K-562 leukemia = system: K-562 leukemia
MALME-3M melanoma = system: MALME-3M melanoma
MDA-MB-231 breast = system: MDA-MB-231 breast
RXF 393 renal = system: RXF 393 renal
SF-268 CNS = system: SF-268 CNS
SF-295 CNS = system: SF-295 CNS
SF-539 CNS = system: SF-539 CNS
UACC-257 melanoma = system: UACC-257 melanoma
M14 melanoma = system: M14 melanoma

SMILES	growth (NCI-H23 lung) [%]	growth (NCI-H226 lung) [%]	growth (NCI-H322M lung)	growth (HOP-62 NSCLC) [%]	growth (NCI-H460 lung)	growth (HOP-92 NSCLC)	growth (NCI-H522 lung)	growth (A549/ATCC NSCLC)	growth (786-0 renal)	growth (COLO 205 colon)	growth (DU-145 prostate) [%]	growth (K-562 leukemia)	growth (MALME-3M melanoma)	growth (MDA-MB-231 breast)	growth (RXF 393 renal)	growth (SF-268 CNS)	growth (SF-295 CNS)	growth (SF-539 CNS)	growth (UACC-257 melanoma)	growth (M14 melanoma)
CC(=O)c1c(C)c2cnc(Nc3ccc(N4CCNCC4)cn3)nc2n(C2CCCC2)c1=O	50.9	52.7	31.9%	42	14.1%	66%	-76.7% (active)	22.6%	24.9%	18.5%	39.1	6.83% (active)	2.27% (active)	36.5%	-0.541% (active)	46.7%	70.3%	27.4%	-11.7% (active)	29.2%
Cn1c(Nc2ccc(C(F)(F)F)cc2)nc2cc(Oc3ccnc(-c4ncc(C(F)(F)F)[nH]4)c3)ccc21	48.8	64.5	30.8%	60	59.2%	67%	40.5%	40.1%	89.4%	22.9%	60.4	61.8%	-11.7% (active)	51.7%	7.28% (active)	46.1%	54.1%	21.2%	11.9%	15.7%
CS(=O)(=O)CCNCc1ccc(-c2ccc3ncnc(Nc4ccc(OCc5cccc(F)c5)c(Cl)c4)c3c2)o1	25.9	54.7	13.8%	19.2	-58% (active)	-1.7% (active)	-44.5% (active)	-39.4% (active)	-63.7% (active)	-27.2% (active)	12	-22.7% (active)	-80.3% (active)	-62.8% (active)	-73.9% (active)	8.76% (active)	-7.05% (active)	-91% (active)	-94.1% (active)	-64.5% (active)
CN1[C@@H]2CC[C@H]1/C(=C\c1ccccc1)C1=C2[C@@H](c2ccccc2)C(C#N)=C(N)O1	78.6	67.2	94.8%	90.6	92.7%	78.7%	74%	48.3%	73.4%	80.4%	51.5	64.4%	88.8%	94.9%	63%	77%	83.8%	97.8%	54.6%	75.6%
CNC(=O)CN1CCC(Oc2cc3c(Nc4cccc(Cl)c4F)ncnc3cc2OC)CC1	79.7	76.7	-5.06% (active)	38.3	89.9%	25.1%	5.87% (active)	28.3%	51.8%	61.3%	44.9	60.9%	91.1%	43.6%	24%	51%	76.1%	72.8%	74.4%	84.1%
CS(=O)(=O)N1CCN(Cc2cc3nc(-c4cccc5[nH]ncc45)nc(N4CCOCC4)c3s2)CC1	37.7	39.3	-6.73% (active)	30.9	23.2%	-17.1% (active)	20.8%	8.23% (active)	-7.35% (active)	1.08% (active)	18.8	64%	1.98% (active)	51.5%	-23.3% (active)	30.3%	3.4% (active)	-2.44% (active)	14.7%	40%
CC(=O)OC(C(=O)c1ccccc1)c1ccccc1 (stereo not given)	111	98.9	99.8%	103	101%	58%	90.6%	106%	100%	107%	111	96.5%	95.8%	107%	103%	107%	108%	114%	107%	104%
